According to PubChem BioAssay:

What was measured:
[1] = test system: Human papillomavirus type 1a protein E7 (residues 44-93); assay: HPV1a E7 fragment binders on microarrays, primary screen, biochemical, small-molecule microarray, residues 44-93, 635 nm fluorescence (AID 1108); conditions: small-molecule microarray binding, fluorescence 635 nm; higher = more signal;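 note: E7 fragment applied at 1 µg/mL in TBST for 1 h at 4 C; score combines spot fluorescence with its signal to noise ratio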
[2] = modulators of HCV replicon luciferase signal, primary screen, HCV replication inhibitor project, Huh7 cells, luciferase reporter (AID 1109); conditions: 48 h, higher = more signal;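 note: huh7 hepatoma cells harbouring a luciferase neomycin HCV replicon reporter; luciferase luminescence as measure of HCV replicon replication; test concentration not given here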
[3] = target: Left-right determination factor 2 (Homo sapiens) (UniProt O00292); assay: LEFTY2 binders on small-molecule microarrays, primary screen, biochemical, small-molecule microarray, 635 nm fluorescence scan (AID 1110); conditions: LEFTY2 binding, higher = more signal
Chain of Left-right determination factor 2 (Homo sapiens) (O00292 whole entry, looked up): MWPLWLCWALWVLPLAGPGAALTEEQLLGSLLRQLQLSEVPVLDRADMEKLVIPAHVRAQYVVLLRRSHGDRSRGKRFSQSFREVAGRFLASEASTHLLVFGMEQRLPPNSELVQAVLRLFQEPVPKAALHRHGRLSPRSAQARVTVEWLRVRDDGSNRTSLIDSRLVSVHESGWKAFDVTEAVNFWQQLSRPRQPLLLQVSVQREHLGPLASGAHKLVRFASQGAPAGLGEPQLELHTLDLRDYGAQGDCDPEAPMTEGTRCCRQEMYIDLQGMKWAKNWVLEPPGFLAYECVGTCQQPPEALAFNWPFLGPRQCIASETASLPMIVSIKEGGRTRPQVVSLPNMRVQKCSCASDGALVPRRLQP

[4] = target: Calmodulin-1 (Homo sapiens) (UniProt P0DP23); assay: CALM1 binders on microarrays, EGTA buffer, profiling panel, biochemical, small-molecule microarray, Cy5-labelled CALM1 (AID 1111); conditions: Cy5-CALM1 binding fluorescence, higher = more signal;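 note: labelled calmodulin applied in Tris saline Tween buffer holding calcium plus EGTA and DTT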
[5] = target: Calmodulin-1 (Homo sapiens) (UniProt P0DP23); assay: calcium-bound CALM1 binders on microarrays, profiling panel, artefact control for SMM control-protein annotation, biochemical, small-molecule microarray, Cy5-labelled CALM1, plus calcium (AID 1112); conditions: Cy5-CALM1 binding fluorescence, higher = more signal;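 note: score merges spot fluorescence with signal to noise from triplicate slides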
[6] = small-molecule microarray binders of probe aWnt5a, primary screen, biochemical, biotinylated probe, 635/667 nm fluorescence (AID 1113); conditions: higher = more signal;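 note: score merges 667 nm fluorescence intensity with signal-to-noise per printed feature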
[7] = small-molecule microarray binders of probe aShh, primary screen, biochemical, biotinylated probe, 635/667 nm fluorescence (AID 1114); conditions: higher = more signal;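 note: probe is biotin-labelled aShh protein from a stem cell growth factor screen; measures binding of labelled protein to compounds printed on the slide; score merges feature fluorescence at 667 nm with signal-to-noise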
[8] = small-molecule microarray binders of probe aNog, primary screen, biochemical, biotinylated probe, 635/667 nm fluorescence (AID 1115); conditions: higher = more signal;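 note: probe is biotinylated aNog protein used at 0.15 µg/mL for 1 h at 4 C; z-score combines 667 nm fluorescence of each spot with its signal to noise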
[9] = target: Torsin-1A-interacting protein 1 (Homo sapiens) (UniProt Q5JTV8); assay: LAP1 binders from COS7 cell lysate, primary screen, small-molecule microarray, 635/667 nm fluorescence (AID 1116); conditions: COS7-hLAP1 lysate binding, 635 nm fluorescence, higher = more signal
Chain of Torsin-1A-interacting protein 1 (Homo sapiens) (Q5JTV8 whole entry, looked up): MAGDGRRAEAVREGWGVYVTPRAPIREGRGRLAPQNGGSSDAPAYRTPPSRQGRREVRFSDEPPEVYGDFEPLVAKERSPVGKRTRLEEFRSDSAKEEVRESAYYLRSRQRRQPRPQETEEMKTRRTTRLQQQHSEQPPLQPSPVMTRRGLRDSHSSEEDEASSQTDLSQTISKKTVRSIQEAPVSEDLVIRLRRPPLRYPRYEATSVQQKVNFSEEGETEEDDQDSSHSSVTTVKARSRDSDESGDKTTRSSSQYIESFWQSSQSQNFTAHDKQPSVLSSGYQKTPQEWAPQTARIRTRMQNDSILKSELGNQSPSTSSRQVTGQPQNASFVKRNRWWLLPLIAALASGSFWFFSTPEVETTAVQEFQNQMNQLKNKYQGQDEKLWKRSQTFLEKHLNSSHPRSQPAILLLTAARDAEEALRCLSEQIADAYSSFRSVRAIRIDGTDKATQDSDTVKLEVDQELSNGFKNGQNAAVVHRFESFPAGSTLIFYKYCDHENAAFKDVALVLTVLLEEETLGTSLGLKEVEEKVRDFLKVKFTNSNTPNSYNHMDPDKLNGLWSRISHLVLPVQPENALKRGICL

[10] = target: Alpha-bungarotoxin (Bungarus multicinctus) (UniProt P60615); assay: alpha-bungarotoxin binders on microarray, profiling panel, artefact control for SMM control protein annotation, biochemical, small-molecule microarray, Alexa647 label, 635/667 nm fluorescence (AID 1117); conditions: alpha-BTX-A647 binding fluorescence, higher = more signal
Chain of Alpha-bungarotoxin (Bungarus multicinctus) (P60615 whole entry, looked up): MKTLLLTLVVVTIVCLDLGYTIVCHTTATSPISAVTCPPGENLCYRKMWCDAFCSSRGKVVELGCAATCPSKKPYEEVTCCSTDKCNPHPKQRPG

SMILES | composite z-score [1] | z-score [2] | composite z-score [3] | composite z-score [4] | composite z-score [5] | composite z-score [6] | composite z-score [7] | composite z-score [8] | composite z-score [9] | composite z-score [10]
CN1C(=O)C2C=CC(C(O)C3CC=CCC3)N(NC(=O)OC(C)(C)C)C2C1=O (stereo not given) | 0.696 | -0.0017 | 0.46 | 2.3 | 0.785 | -0.0539 | -0.195 | 0.55 | 1.84 | 1.3
N#Cc1ccc(NN2C(C(O)c3c(F)cccc3Cl)C=CC3C(=O)N(c4ccccc4)C(=O)C32)cc1 (stereo not given) | 1.47 | -0.57 | 0.21 | 2.51 | 1.07 | 0.0724 | -0.195 | 1.65 | 2.65 | 1.59
COC(=O)[C@@]1(Cc2ccc(OC)cc2)[C@H]2c3cc(C(=O)N4CCCC4)n(Cc4ccc(OC)c(OC)c4)c3C[C@H]2CN1C(=O)c1ccccc1 | 1.39 | -1.72 | 0.381 | 2.16 | 0.811 | -0.158 | -0.008 | 0.162 | 0.371 | 0.381
CN(C)CCCCCCNC(=O)[C@@H]1C[C@@H]2C(=O)N[C@@H](CCCCN)C(=O)N2[C@@H]1c1cccc(OCCO)c1 | 1.49 | -0.0282 | 1.34 | 2.8 | 1.34 | 1.07 | 1.7 | 3.42 | 4.77 | 2
[N-]=[N+]=NCc1ccccc1[C@@H]1OC(c2ccc(OCCCO)cc2)=N[C@]1(Cc1ccccc1N=[N+]=[N-])C(=O)N1CCOCC1 | 0.841 | -1.56 | 0.404 | 1.97 | 0.995 | 0.334 | 0.686 | 2.35 | 1.44 | 1.82
C=CC[C@@]1(C(N)=O)N=C(c2ccc(OCCCO)cc2)O[C@@H]1c1ccccc1CN=[N+]=[N-] | 1.39 | -1.56 | -0.294 | 1.64 | 0.767 | 0.0597 | 0.166 | 0.661 | 1.91 | 0.834
C=C(COC)/C(=C/C[C@@H](OC(C)=O)c1ccc(CO)o1)c1cnc2ccccc2c1 | 1.31 | -0.638 | 1.07 | 0.0708 | -0.6 | -0.0425 | -0.0146 | 0.256 | 2.19 | 2.76
C#CCN(Cc1ccccc1Br)C(/C=C/c1ccccc1)CO (stereo not given) | -0.413 | -3.49 | -0.362 | -0.669 | -0.423 | -0.16 | 0.0494 | -0.443 | 0.104 | 0.0125
C=CCOC(=O)[C@H]1[C@@H]2C(=O)O[C@@H](c3ccccc3)[C@@H](c3ccccc3)N2[C@@H](c2ccc(OCCOC(=O)[C@H]3C[C@H]4C(=O)N[C@@H](CC(C)C)C(=O)N4[C@H]3c3ccc(O)cc3)cc2)[C@]12C(=O)Nc1ccc(I)cc12 | 1.41 | -0.86 | 0.644 | 0.321 | -0.388 | 0.0597 | 0.0469 | 0.13 | 1.78 | 1.82
C=C(COC)/C(=C/C[C@H](OC(=O)c1ccncc1)c1ccc(OCCO)cc1)c1cnc2ccccc2c1 | 1.46 | -1.63 | 1.07 | 0.447 | -0.669 | 0.0328 | 0.171 | -0.456 | 0.78 | 2.8
[N-]=[N+]=Nc1ccccc1C[C@@]1(C(=O)NCCN2CCOCC2)N=C(c2ccc(OCCCO)cc2)O[C@@H]1c1ccccc1 | 1.47 | -1.32 | 0.248 | 0.797 | -0.3 | -0.0303 | 0.315 | -0.462 | 0.819 | 0.597
COc1cc2c(cc1O)C(C1CC1)N(Cc1cc3c(cc1Br)OCO3)CC2 (stereo not given) | 0.0206 | -3.51 | -1.25 | -0.515 | -0.58 | -0.124 | -0.134 | -0.33 | -0.447 | -0.745
C=C[C@H](COC(C)=O)N(C(=O)OC(C)(C)C)S(=O)(=O)c1ccc(Br)cc1 | 0.4 | -0.757 | 0.467 | -0.159 | -0.907 | 0.205 | 0.113 | -0.0185 | 0.395 | 0.397
C#CCN(CC=C(C)C)[C@H](CO)c1ccccc1 | 0.309 | -0.817 | 0.185 | -0.171 | -0.438 | 0.0771 | -0.279 | -0.176 | 0.455 | 0.136
C=CCC(OC(C)=O)[C@@H]1[C@@H](N(Cc2ccc(-c3cccc(C(F)(F)F)c3)o2)C(=O)Cc2ccc(F)cc2)c2cc(OCCCO)ccc2N1C(=O)Cc1ccc(OC)cc1 (stereo not given in full) | -2.04 | -1.36 | -0.665 | -0.718 | -0.751 | -0.18 | -0.138 | -0.463 | -0.354 | -0.167
O=C1OCC=C[C@H]2OC34C=CCN(CCN5CCOCC5)C(=O)[C@H]3N(CCCO)C(=O)[C@@H]4[C@@H]12 (stereo not given in full) | 0.449 | 0.658 | -0.235 | -0.0514 | -0.944 | -0.18 | -0.223 | -0.326 | 0.819 | -0.0967
C=CCOC(=O)[C@@H]1[C@H]2C(=O)O[C@H](c3ccccc3)[C@H](c3ccccc3)N2[C@H](c2ccc(OCCOC(=O)[C@@H]3C[C@@H]4C(=O)N[C@@H](CCCC[N+](C)(C)C)C(=O)N4[C@@H]3c3cccc(OCCO)c3)cc2)[C@@]12C(=O)Nc1ccc(I)cc12 | 0.741 | -2.48 | 0.692 | 1.02 | 0.0416 | -0.0512 | -0.0146 | 0.886 | 0.897 | 1.59

SMILES | composite z-score [1] | z-score [2] | composite z-score [3] | composite z-score [4] | composite z-score [5] | composite z-score [6] | composite z-score [7] | composite z-score [8] | composite z-score [9] | composite z-score [10]
COCCOC(=O)N1C(=O)[C@@]2(c3cc(C#CCNC(N)=O)ccc31)[C@H](C(=O)NC[C@H](O)c1ccccc1)[C@H]1C(=O)O[C@H](c3ccccc3)[C@H](c3ccccc3)N1[C@@H]2c1ccccc1OCCO | 1.35 | -0.807 | 0.0826 | 1.96 | 0.0588 | 0.207 | -0.0375 | 1.32 | 0.667 | 1.43
C=CCNC(=O)[C@@H]1[C@H]2C(=O)O[C@H](c3ccccc3)[C@H](c3ccccc3)N2[C@H](c2ccc(OCCO)cc2)[C@@]12C(=O)Nc1ccc(C#Cc3ccc(OC)cc3)cc12 | 0.14 | -1.87 | 0.849 | 1.63 | 0.0791 | 0.0597 | 0.366 | 0.201 | 0.781 | 2.88
CCOC(=O)[C@H]1C/C=C/C[C@H](C(=O)OCC)C(=O)O[C@H]2[C@@H](OC)O[C@H](CO)[C@@H](OC(=O)Nc3ccc(C#N)cc3)[C@@H]2OC1=O | -0.324 | -3.6 | -0.0147 | 0.917 | 0.148 | -0.124 | 0.0062 | -0.113 | 1.63 | -0.253
COCCOC(=O)N1C(=O)[C@@]2(c3cc(C#Cc4ccc(OC)cc4)ccc31)[C@H](C(=O)N1CCCCCCC1)[C@H]1C(=O)O[C@H](c3ccccc3)[C@H](c3ccccc3)N1[C@@H]2c1ccc(OCCO)cc1 | 0.114 | -1.7 | 1.47 | 1.88 | 1.2 | 0.543 | 2.15 | 2.9 | 2.98 | 1.14
COc1cc2c(cc1OC)CN(C(=O)[C@@H]1[C@H]3C(=O)O[C@H](c4ccccc4)[C@H](c4ccccc4)N3[C@H](c3ccc(O)cc3)[C@@]13C(=O)Nc1ccc(C#CC4(O)CCCCCC4)cc13)CC2 | 1.21 | -1.1 | 1.39 | 0.965 | -0.0394 | -0.195 | -0.0005 | 2.1 | 0.344 | 1.66
CC(C)(C)OC(=O)CC[C@]1(C(=O)NCC(O)CO)COC(c2ccc(OCCCO)cc2)=N1 (stereo not given in full) | 1.31 | -0.105 | -0.455 | 1.5 | 0.834 | -0.0512 | 0.275 | 0.592 | 1.7 | 1.88
COC(=O)[C@@]1(Cc2ccccc2)[C@H]2c3cc(C(=O)N4CCCC4)n(Cc4cccc5ccccc45)c3C[C@H]2CN1C(=O)c1ccccc1 | 0.696 | -1.55 | -0.188 | 1.51 | 1.42 | 0.816 | 1.96 | 0.714 | 0.434 | 0.645
COc1ccc(C(=O)Nc2ccc(CN3C(=O)[C@@]4(O[C@@H](CCO)[C@H]([Si](C)(C)c5ccc(OC)cc5)[C@H]4C)c4ccccc43)cc2)cc1 | 0.908 | -5.15 | 0.861 | 0.0404 | -0.608 | 0.0367 | -0.0146 | 0.0395 | 1.12 | 0.643
COCCOC(=O)N1C(=O)[C@@]2(c3ccccc31)[C@H](c1ccccc1OCCO)N1[C@H](c3ccccc3)[C@H](c3ccccc3)OC(=O)[C@H]1[C@@H]2C(=O)Nc1nc2ccccc2s1 | 0.484 | -2.52 | 0.531 | 1.24 | 0.375 | 0.0095 | -0.188 | 0.326 | 0.988 | 1.74
O=C1c2ccccc2[C@@]2(Cc3ccccc3N(CCN3CCOCC3)C2=O)[C@H](c2ccc(CO)cc2)N1Cc1ccccc1 | -0.22 | -0.446 | -0.976 | -0.211 | -0.11 | -0.128 | -0.0709 | -0.5 | 1.01 | 0.175
COC(=O)[C@@]1(Cc2ccccc2)[C@H]2c3cc(C(=O)N(C)C)n(CCSCCO)c3C[C@H]2CN1C(=O)c1ccccc1 | 0.933 | -1.34 | -0.654 | 1.26 | 0.786 | 0.117 | 0.383 | 1.66 | 0.0664 | 0.317
CCOC(=O)C1=CCC(c2ccccc2)N(S(=O)(=O)CC[Si](C)(C)C)C1 (stereo not given) | -0.312 | -0.327 | -0.262 | -0.0436 | 0.0045 | -0.208 | -0.262 | -0.338 | -0.28 | 0.115
COC(=O)[C@@]1(Cc2ccc(F)cc2)[C@@H]2[C@@H](CC(=O)[C@H]2CC(=O)C(=O)N(C)C)CN1C(=O)c1ccccc1 | 1.44 | -2.53 | -0.211 | 1.29 | 0.352 | 0.24 | 0.522 | 1.41 | 1.08 | 1.15
CC(C)C(CO)N1C(=O)[C@@H]2[C@H]3C(=O)OCC=C[C@H]3OC23C=CCN(C(C)C)C(=O)[C@@H]13 (stereo not given in full) | -0.432 | 1.07 | -0.0108 | -0.531 | -1.11 | -0.2 | -0.223 | -0.0926 | -0.262 | -0.557
COC(=O)[C@@]1(Cc2ccccc2)[C@H]2c3cc(C(=O)N4CCCC4)n(Cc4nc5ccccc5[nH]4)c3C[C@H]2CN1C(=O)c1ccccc1 | 1.43 | -1.89 | -0.0838 | 2.55 | 1.53 | 0.0003 | -0.2 | 2.15 | 2.53 | 0.442
COc1cc2c(cc1OC)CN(C(=O)[C@H]1[C@@H]3C(=O)O[C@@H](c4ccccc4)[C@@H](c4ccccc4)N3[C@@H](c3ccc(O)cc3)[C@]13C(=O)Nc1ccc(C#CC4=CCCCC4)cc13)CC2 | 0.282 | -1.67 | 1.07 | 1.61 | 0.0648 | 0.133 | -0.0146 | -0.315 | 0.885 | 1.67
